Consider 16 compounds from PubChem BioAssay (NCI).

Test systems include SR leukemia; RPMI-8226 leukemia; OVCAR-8 ovarian; OVCAR-5 ovarian; SK-OV-3 ovarian; OVCAR-3 ovarian; HS 578T breast; NCI/ADR-RES ovarian; IGROV1 ovarian; OVCAR-4 ovarian.
Common to all, as to test: NCI-60 one-dose screen, 48 h (100 = growth as untreated, 0 = no growth, -100 = all killed)
Details in all cases: 10 µM

This is part of a sample that, as a whole, favours compounds with a hit. Of some 83,000 tested, about 20% had one in any assay.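 48-hour exposure, single concentration, 96-well plates; percent growth endpoint where 0 means no net growth. Active: below 10.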 Unmarked numbers belong to inactive results. The source made the active and inactive calls.

On to `COC(=O)c1cnc2c(c1)Oc1ccc(Cl)cc1-c1cc(C)nn1-2`, for which the growth in the assay with SR leukemia is 89.3%; in the assay with RPMI-8226 leukemia, 95.6%; with OVCAR-8 ovarian it was 96%; in the assay with OVCAR-5 ovarian it was 89%; in the assay with SK-OV-3 ovarian it was 76.6%; with OVCAR-3 ovarian, 44.5%. Moreover, the growth in the assay with HS 578T breast is 56%; in the assay with NCI/ADR-RES ovarian, 70.3%.
Take `O=C(Nc1ccc(OCc2nnc(-c3ccccc3)o2)c(F)c1)Nc1ccc(Cl)c(Cl)c1`: the growth is 6.91% (active) with SR leukemia; 25.5% in the assay on RPMI-8226 leukemia; 61.6% in the assay on OVCAR-8 ovarian; 93.4% in the assay on OVCAR-5 ovarian; 89.6% in the assay on SK-OV-3 ovarian; 57.7% in the assay with IGROV1 ovarian. Besides, the figures for the growth in the assay on OVCAR-3 ovarian, in the assay on HS 578T breast and in the assay with NCI/ADR-RES ovarian were 53.6%, 63.2% and 58.6%, respectively.
Regarding `CN(C)CCCN1c2ccccc2Sc2ccc(C(F)(F)F)cc21`, the growth with SR leukemia was -42.3% (active); in the assay with RPMI-8226 leukemia, 22.5%; in the assay on OVCAR-8 ovarian, 44.4%; in the assay on OVCAR-4 ovarian, 44.4%; in the assay on IGROV1 ovarian, 17%; with OVCAR-3 ovarian it was 8.18% (active). The values for the growth in the assay on HS 578T breast and in the assay on NCI/ADR-RES ovarian were 27% and 10.4%, respectively.
As for `Cc1cc(Cl)ccc1Nc1nc(C(F)(F)F)ccc1C(=O)N/N=C/c1ccccc1Cl`, the growth in the assay on SR leukemia is 66%; in the assay with RPMI-8226 leukemia, 50.5%; with OVCAR-8 ovarian, 21.7%; in the assay on OVCAR-5 ovarian, 30.8%; in the assay with SK-OV-3 ovarian, 10.4%; in the assay with IGROV1 ovarian, 21.6%. For the same compound, the growth in the assay on OVCAR-3 ovarian is 16.3%; in the assay on HS 578T breast, 17.4%; in the assay with NCI/ADR-RES ovarian it was 8.31% (active).
Turning to `CCOC(=O)c1ccc(NC(=O)Nc2nncs2)cc1`, the growth with SR leukemia was 9.88% (active); in the assay on OVCAR-8 ovarian it was 10.8%; in the assay with OVCAR-5 ovarian, 42.4%; in the assay on OVCAR-4 ovarian, 49.9%; with SK-OV-3 ovarian, 3.12% (active); in the assay with IGROV1 ovarian, 16.5%. Besides, the results for the growth with OVCAR-3 ovarian and in the assay with HS 578T breast were -32.7% (active) and 25.3%, respectively.
For the compound `Nc1nc(SCC#CCCl)c2[nH]cnc2n1`, the growth with SR leukemia was 29.9%; in the assay with RPMI-8226 leukemia, 36.2%; with OVCAR-8 ovarian, 71.2%; with OVCAR-5 ovarian, 90.8%; in the assay on SK-OV-3 ovarian it was 49.6%; in the assay on OVCAR-3 ovarian, 54.5%. The figures for the growth with HS 578T breast and with NCI/ADR-RES ovarian were 73.6% and 67%, respectively.
Consider `Cc1cc(C(C)(C)CC(C)(C)C)ccc1OCCOCC[N+](C)(C)Cc1ccccc1`, for which the growth was -62.5% (active) in the assay with SR leukemia; -20% (active) in the assay with RPMI-8226 leukemia; 18.7% with OVCAR-8 ovarian; 2.92% (active) with OVCAR-4 ovarian; -76.8% (active) with IGROV1 ovarian; 12.9% with OVCAR-3 ovarian. Further, the values for the growth with HS 578T breast and with NCI/ADR-RES ovarian were -9.66% (active) and 103%, respectively.
In the case of `O=C(Nc1ccc(OS(=O)(=O)Cc2ccccc2)cc1)C12CC3CC(CC(C3)C1)C2`, the growth in the assay with SR leukemia was 30.3%; in the assay with RPMI-8226 leukemia, 35%; with OVCAR-8 ovarian, 91.4%; with OVCAR-5 ovarian it was 104%; in the assay with SK-OV-3 ovarian, 87.3%; in the assay with IGROV1 ovarian it was 97.8%. In addition, the growth is 80.2% with OVCAR-3 ovarian, 98.7% with HS 578T breast and 84.4% in the assay with NCI/ADR-RES ovarian.
Turning to `C[N+]1=C(/C=C/c2ccc(I)cc2)C(C)(C)c2ccccc21`, the growth in the assay on SR leukemia is -8.97% (active); in the assay with RPMI-8226 leukemia, 71.8%; in the assay on OVCAR-8 ovarian, 67.5%; with OVCAR-5 ovarian, 90.1%; with SK-OV-3 ovarian it was 107%; in the assay with IGROV1 ovarian it was 92.3%. For the same compound, the results for the growth in the assay on OVCAR-3 ovarian, in the assay with HS 578T breast and in the assay with NCI/ADR-RES ovarian were 34.4%, 101% and 101%, respectively.
Consider `Nc1c(C(=O)Nc2ccccc2F)sc2nc3c(cc12)C(=O)CCC3`, for which the growth is 36.7% in the assay with SR leukemia; 52% with RPMI-8226 leukemia; 58.6% in the assay on OVCAR-8 ovarian; 71.1% in the assay with OVCAR-5 ovarian; 13.6% in the assay with SK-OV-3 ovarian; 16.8% with OVCAR-3 ovarian. The results for the growth in the assay on HS 578T breast and in the assay with NCI/ADR-RES ovarian were 37.2% and -4.39% (active), respectively.
`CC1=CC2OC34COC3CC(OC(=O)C(F)(F)F)C4(C)C2(C)CC1` (stereo not drawn): the growth in the assay on SR leukemia was 99.3%; in the assay with RPMI-8226 leukemia, 101%; in the assay with OVCAR-8 ovarian, 106%; in the assay on OVCAR-5 ovarian, 101%; in the assay with SK-OV-3 ovarian, 102%; with OVCAR-3 ovarian, 118%. Also, the growth was 97.7% in the assay with HS 578T breast and 105% in the assay on NCI/ADR-RES ovarian.
Take `O=c1[nH]c(=O)n(C2C[C@@H](O)[C@@H](CO)O2)cc1F` (stereo partly drawn): the growth in the assay with SR leukemia is 25.9%; in the assay on RPMI-8226 leukemia, 59.2%; with OVCAR-8 ovarian it was 30.2%; in the assay with SK-OV-3 ovarian it was 43.6%; in the assay on IGROV1 ovarian it was 43.1%; in the assay with OVCAR-3 ovarian, 30.5%. Also, the growth in the assay on HS 578T breast was 60.8%; with NCI/ADR-RES ovarian it was 29.6%.
For `CC(C)C[C@H](NC(=O)Cn1ccc2ccccc2c1=O)B(O)O`, the growth is 9.81% (active) in the assay on SR leukemia; 11.9% in the assay with RPMI-8226 leukemia; 88.2% in the assay with OVCAR-8 ovarian; 76.9% with OVCAR-5 ovarian; 96.7% in the assay on SK-OV-3 ovarian; 42.3% with OVCAR-3 ovarian. Besides, the figures for the growth in the assay with HS 578T breast and in the assay on NCI/ADR-RES ovarian were 90% and 103%, respectively.
With `Cn1c([N+](=O)[O-])cnc1/C=C1\Oc2ccc(Br)cc2C1=O`, the growth in the assay on SR leukemia was 6.49% (active); in the assay on RPMI-8226 leukemia, 6.2% (active); with OVCAR-8 ovarian it was -11.3% (active); in the assay on OVCAR-5 ovarian, -19.1% (active); with SK-OV-3 ovarian, -7.97% (active); with OVCAR-3 ovarian it was -37.3% (active). In addition, the growth in the assay on HS 578T breast was -17.8% (active); in the assay with NCI/ADR-RES ovarian it was 6.72% (active).
For the compound `FC(F)(F)c1ccc(-c2cnc(Cl)nc2NCc2cc(C(F)(F)F)cc(C(F)(F)F)c2)cc1`, the growth with SR leukemia is 26.2%; in the assay on RPMI-8226 leukemia, 0.828% (active); in the assay on OVCAR-8 ovarian, 15.6%; in the assay with OVCAR-5 ovarian it was 35.2%; in the assay with IGROV1 ovarian, 45.5%; with OVCAR-3 ovarian, 3.89% (active). The growth in the assay on HS 578T breast is 26.8%; in the assay with NCI/ADR-RES ovarian, 12.5%.
For `Cn1c(N)c(N=Cc2ccccc2)c(=O)n(C)c1=O`, the growth in the assay on SR leukemia was 96.2%; in the assay on RPMI-8226 leukemia, 108%; in the assay with OVCAR-8 ovarian, 110%; in the assay with OVCAR-5 ovarian, 133%; in the assay on SK-OV-3 ovarian, 96.4%; in the assay on IGROV1 ovarian it was 106%. In addition, the growth in the assay with OVCAR-3 ovarian is 120%; in the assay with HS 578T breast it was 100%; with NCI/ADR-RES ovarian, 110%.
